# Most compounds without a hit are left out; they make up all but 1.5% or so of the library.
# SSB-PriA inh = blocks PriA binding to SSB C-terminal tail; AlphaScreen SSBct-PriA binding, biotinylated peptide; inhibition, % at 33 µM; actives 0.6% (n = 430,000); in the data active = inhibition mostly above about 37%, no sharp cut-off; inactive = mostly below about 20%;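 note: plate controls were negative control peptide for no effect and reference peptide for full effect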
# CCHF vOTU inh = blocks the CCHF virus ovarian tumor domain protease. actives 0.55% (n = 370,000). CCHFV vOTU protease, Pep-AMC fluorescence. inhibition, % at 11.5 µM; in the data active = inhibition above about 30%; note: 0% = vehicle wells with enzyme and 100% = no enzyme wells
# DUSP3 inh = blocks human VHR1 dual specificity phosphatase; recombinant VHR phosphatase, pNPP absorbance; inhibition, % at 13.3 µM; actives 0.52% (n = 290,000); AID 1654; in the data active = inhibition above about 50%
# Target sequence (P51452 whole entry, looked up): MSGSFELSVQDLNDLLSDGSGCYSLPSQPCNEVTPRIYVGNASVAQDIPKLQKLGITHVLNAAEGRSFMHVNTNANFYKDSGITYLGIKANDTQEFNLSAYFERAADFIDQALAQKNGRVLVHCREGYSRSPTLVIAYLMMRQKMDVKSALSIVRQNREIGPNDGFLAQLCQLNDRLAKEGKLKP
# Vc quorum ag = quorum light induction in luxS cqsA deficient V. cholerae | V. cholerae BH1578 lux reporter, luminescence, 6 h | activation, % at 18.7 µM | actives 0.16% (n = 350,000) | AID 588436; in the data active = activation mostly above about 9.7%, no sharp cut-off
# PrPC surface inh = cell surface PrPC inhibition, primary TR-FRET screen | TR-FRET read-out | inhibition, % at 13.8 µM | actives 0.43% (n = 370,000) | P04156; in the data active = inhibition above about 24%; note: 0% = median of the test wells and 100% = reference compound wells
# TcdB GH inh = inhibitors of Clostridioides difficile toxin B glycohydrolase. P18177. TcdB glycohydrolase enzymatic assay, plate reader. inhibition, % at 9.99 µM. actives 0.24% (n = 350,000); in the data active = inhibition above about 10%
# Active calls of the source: *; i = inactive; x = not tested or not shown.
SMILES,SSB-PriA inh,CCHF vOTU inh,DUSP3 inh,Vc quorum ag,PrPC surface inh,TcdB GH inh
O=C(COc1ccccc1F)N1CCN(C(=O)[C@H]2C[C@@H]2c2cccs2)CC1,-7.0,x,x,x,x,x
COc1ccc(CNC(=O)c2cc3c(s2)CN(Cc2ccccc2)C3)cc1,-8.3,-0.3,-3.1,i,1.2,10.3*
O=c1c2nnn(-c3ccccc3)c2ncn1Cc1nc(-c2cccc(Cl)c2)no1,-4.0,x,x,x,x,x
CCc1ccc(S(=O)(=O)/N=C2\C=CC(=O)c3ccccc32)cc1,x,x,9.8,x,x,x
Cc1ccc(C)c(NC(=S)Nc2ncccc2C)c1,39.6*,4.0,35.3,-0.2,9.8,1.4
CC1(C)C2CCC(C2)C1(C)NC(=O)CNCc1cccs1 (centres undefined),-11.2,0.0,51.3*,i,9.9,-2.2
CC1CCc2c(sc(NC(=O)CCSc3ccc(Cl)cc3)c2C(N)=O)C1 (centres undefined),4.0,x,x,x,x,x
c1ccc(CNc2nc3ccccc3n3cnnc23)cc1,104.2*,5.8,-0.2,-0.1,-1.8,1.9
CCOC(=O)CSc1nc(-c2ccccn2)ncc1OC,83.1*,-3.2,15.5,1.4,-6.4,0.4
Nc1ccc(C2(c3ccc(N)cc3)C(=O)Nc3ccccc32)cc1,12.9,-13.6,52.7*,-3.2,0.7,1.0
Cc1cc(C)c(S(=O)(=O)/N=C2\C=C(NS(=O)(=O)c3ccccc3)C(=O)c3ccccc32)c(C)c1,x,20.3,-3.8,-0.3,4.2,-10.2
CC1CCc2oc3c(cc(NS(=O)(=O)c4cccs4)c4ccccc43)c2C1 (centres undefined),22.0,x,x,x,x,x
CC1CCCCN1C(=O)CSc1nc2sc3c(c2c(=O)n1-c1ccccc1)CCCC3 (centres undefined),2.0,x,x,x,x,x
COc1cnc(-c2ccccn2)nc1Oc1ccc(F)cc1,109.0*,x,x,x,x,x
COc1ccc(C(=O)NNS(=O)(=O)c2ccccc2)cc1,-8.1,1.7,1.9,i,-4.5,-5.7
O=C(/C=C/c1ccccc1)Nc1cccnc1Cl,-7.7,-1.7,13.4,i,-0.3,16.3*
CCc1c(C)nc(-n2nc(C)cc2N)[nH]c1=O,93.0*,x,x,x,x,x
COCCCNC(=O)C1CCCN(S(=O)(=O)c2cccc3nsnc23)C1 (centres undefined),9.5,-2.2,52.7*,-0.6,-24.7,1.0
NC(=O)NC(=O)CC1S/C(=N\N=C/c2ccccc2)NC1=O (centres undefined),10.0,x,x,x,x,x
Cc1csc(CN2CCN(C(=O)C(C)Oc3ccccc3)CC2)n1 (centres undefined),-1.0,x,x,x,x,x
COc1ccc(CN2CCN(C(C)C(=O)N(C)Cc3cccc(F)c3)CC2)cc1OC (centres undefined),52.2*,14.5,-12.8,6.5,-2.6,-0.2
Cc1nn(-c2ccc(N3CCN(C(=O)C4CCCCC4)CC3)nn2)c(C)c1C,-3.0,x,x,x,x,x
O=C1CCc2cc(S(=O)(=O)NCC3CCN(S(=O)(=O)C4CC4)CC3)cc3c2N1CC3,39.0*,x,x,x,x,x
O=C(CSc1cccc2cccnc12)n1c2ccccc2c2ccccc21,73.2*,x,x,x,x,x
c1ccc(N2CCN(c3nc(NCc4ccco4)c4ccccc4n3)CC2)cc1,40.0*,13.1,-2.4,i,-10.3,x
SMILES,SSB-PriA inh,CCHF vOTU inh,DUSP3 inh,Vc quorum ag,PrPC surface inh,TcdB GH inh
Clc1ccc(-c2cnnc(-c3ccccn3)n2)cc1,58.4*,1.4,x,-0.9,-28.2,1.1
CCCN1CCCc2cc(CCNS(=O)(=O)CCC)ccc21,112.1*,x,x,x,x,x
CCC(Sc1nc(-c2cccc(OC)c2)c(C#N)c(=O)[nH]1)C(=O)Nc1nnc(C(C)C)s1 (centres undefined),7.4,23.3,3.1,-0.5,-7.5,2.2
CCOC(=O)C(C#N)=CNc1ccccc1NS(=O)(=O)c1ccc2c(c1)OCCO2,-2.6,x,x,x,x,x
C=CCCC(=O)N(CCC)Cc1ccsc1,-8.0,x,x,x,x,x
COC(=O)c1ccc(C(=O)NCC[C@H](O)c2ccoc2)cc1,-6.0,x,x,x,x,x
CC(=NNC(=O)c1cc(C)nc2ccccc12)c1ccccn1,94.1*,x,x,x,x,x
CC1(C)CC(NC(=O)Cc2ccc(Cl)cc2)CC(C)(C)N1,-6.3,-9.5,53.3*,i,0.5,1.4
CC(=O)CSc1ncnc2c1nnn2Cc1ccc(Cl)cc1,10.0,x,x,x,x,x
Cc1ccc(CN2CCN(Cc3cn[nH]c3C3CCCCC3)CC2CCO)cc1 (centres undefined),-0.2,5.4,52.2*,4.2,-4.1,0.0
CCCCCCC(=O)Nc1nc(C)c(-c2csc(Nc3cc(OC)ccc3OC)n2)s1,22.0,17.0,127.4,-6.7,-2.6,0.3
COc1ccc(NC(=O)c2cc(S(=O)(=O)N3CCc4ccccc43)cn2C)cc1OC,-3.5,-6.3,-18.2,-1.2,4.6,16.0*

# Bioassay records deposited in PubChem by several laboratories.
